Only some compounds are listed: those with a hit (about 0.76% of all), similar ones and a draw of the others.
UGM FP inh: inhibitors of M. tuberculosis UDP-galactopyranose mutase. P9WIQ1. purified UGM, fluorescence polarization probe displacement. inhibition, % at 10 µM. 320,000 compounds, 0.06% hits; in the data active = inhibition above about 10%, passing the limit was not always enough; inconclusive = no clear call, values can overlap the other calls
FadD28 binding: M. tuberculosis FadD28 bisubstrate binding inhibition. FadD28 bisubstrate probe binding, fluorescence polarization. inhibition, % at 12.5 µM. 360,000 compounds, 0.22% hits. AID 588549; in the data active = inhibition above about 8.5%, passing the limit was not always enough; inconclusive = no clear call, values can overlap the other calls
PrP 5UTR inh: inhibition of PrP 5' UTR reporter expression; cell-based PrP 5' UTR mRNA reporter, plate reader; AID 488862; 340,000 compounds, 0.35% hits; inhibition, % (no concentration beside the values); in the data active = inhibition above about 52%; also: 0 = median of the neutral control wells
BH1578 lux ind: inducers of Vibrio cholerae quorum light production without autoinducers. V. cholerae BH1578 lux reporter, luminescence, 6 h. activation, % at 18.7 µM. 350,000 compounds, 0.16% hits; in the data active = activation mostly above about 9.7%, no sharp cut-off; inconclusive = no clear call, values can overlap the other calls; inactive = mostly below about 3.7%
Mtb bLac sens: beta-lactam sensitization of Mtb H37Rv | M. tuberculosis H37Rv growth with meropenem, percent inhibition | inhibition, % at 25 µM | 330,000 compounds, 0.27% hits | AID 434955; call rule not given here;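 also: growth measured after seven days incubation then overnight dye step; 0% = bacteria only wells and 100% = bacteria with antibiotic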
Rv3671c protease: inhibits the M. tuberculosis serine protease Rv3671c; 320,000 compounds, 0.048% hits; P9WHR9; inhibition, % at 5.96 µM; in the data active = inhibition above about 38%;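 also: extracellular domain of Rv3671c used as enzyme; 0% = enzyme with DMSO and 100% = no enzyme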
Target sequence (P9WHR9 whole entry, looked up, the tested form may be a part): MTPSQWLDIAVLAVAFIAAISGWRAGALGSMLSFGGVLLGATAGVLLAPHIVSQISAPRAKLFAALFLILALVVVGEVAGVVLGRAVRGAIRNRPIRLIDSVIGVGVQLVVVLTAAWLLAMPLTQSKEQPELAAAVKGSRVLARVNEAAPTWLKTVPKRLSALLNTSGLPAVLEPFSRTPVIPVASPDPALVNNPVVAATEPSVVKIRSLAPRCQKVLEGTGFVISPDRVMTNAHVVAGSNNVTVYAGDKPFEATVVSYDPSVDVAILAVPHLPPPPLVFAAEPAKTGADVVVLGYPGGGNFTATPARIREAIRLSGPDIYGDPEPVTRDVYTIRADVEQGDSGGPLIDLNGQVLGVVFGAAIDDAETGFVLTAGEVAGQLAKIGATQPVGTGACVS
Starred values were filed as active, the others as inactive; i = inactive; ? = inconclusive; nt = not tested or not shown; + = active, no number.

SMILES | UGM FP inh | FadD28 binding | PrP 5UTR inh | BH1578 lux ind | Mtb bLac sens | Rv3671c protease
O=C(NCC1CCCO1)c1coc2nc3ccccc3nc12 (stereo not drawn) | 1.7 | -1.2 | -1.9 | + | -4.9 | -9.1
COc1ccccc1N1C(=O)C2C(C(=O)c3ccccc3)=NN(c3ccc(Br)cc3)C2C1=O (stereo not drawn) | 10.9* | -3.1 | nt | -0.5 | -0.8 | -8.9
Cc1ccc(C)c(S(=O)(=O)N2CCN(CC(=O)NC(=O)NCc3ccco3)CC2)c1 | 1.0 | -3.8 | 2.0 | -0.2 | -2.5 | -3.5
Cc1ccc(C(=O)OCC(=O)c2cc(C)n(CC3CCCO3)c2C)cc1 (stereo not drawn) | -1.5 | -4.0 | -28.8 | i | -4.0 | -0.1
Nc1nc(NC(=O)c2ccc(F)cc2)ns1 | -0.6 | -0.6 | -10.2 | i | -3.0 | 3.3
Oc1ccc(O)c(C=NNC(=S)NC2CC3CC2C2C=CCC32)c1 (stereo not drawn) | nt | 17.8* | nt | i | nt | nt
COC(=O)CN1CCN(C(c2ccccc2)c2ccccc2)CC1 | -3.1 | 0.0 | -16.9 | -0.2 | -8.1 | -4.5
O=C(NCc1cccc(F)c1)c1cccc2c1C(=O)c1ccc(N3CCC(Cc4ccccc4)CC3)cc1S2(=O)=O | 22.0* | -2.9 | -18.7 | 0.0 | -2.7 | -24.9
COCCNC(=O)c1ccc(N2CC3CC(C2)c2cccc(=O)n2C3)c(NC(=O)c2ccccc2Cl)c1 (stereo not drawn) | nt | -0.5 | nt | -3.0 | nt | nt
Cc1cc(C)cc(N(CC(=O)N2CCN(c3ccccc3)CC2)S(=O)(=O)c2c(C)noc2C)c1 | 0.6 | -0.5 | -1.9 | -0.2 | 4.8 | -0.6
Cc1ccccc1-c1nnc(SCC(=O)NC2CCCCC2)o1 | -0.2 | -2.4 | -1.0 | -0.1 | 71.1 | 3.9
O=c1[nH]c(=O)n(Cc2ccc(Oc3ccccc3)cc2)cc1Br | 0.2 | -4.7 | -26.4 | i | -3.8 | -0.3
CC12CC[C@H]3[C@@H](CCC4(O)C[C@H](O)CCC34/C=N/NC(=O)c3ccccc3Cl)C1(O)CCC2C1=CC(=O)OC1 (stereo partly drawn) | -3.0 | -2.7 | -31.5 | -0.7 | -7.5 | -2.7
CSc1ncc(Cl)c(C(=O)Nc2nnc(SC/C=C/c3ccccc3)s2)n1 | -0.3 | 15.1* | -16.6 | i | 17.0 | -8.3
CC(=O)c1sc(Nc2ccc(Oc3ccccc3)cc2)nc1C | nt | -3.7 | nt | nt | nt | nt
O=C(COc1ccccc1)Nc1ccccc1N1CCCCC1 | 1.2 | 0.3 | -1.6 | 8.3 | 91.8 | -7.2
CCn1c(C)cc(/C=C2\NC(=O)N(CC(=O)Nc3cccc(C)c3)C2=O)c1C | -0.9 | 10.3* | -22.9 | -3.8 | 10.5 | 1.0
Cc1nnc(SCc2c(Cl)cccc2Cl)n(N)c1=O | -2.0 | -2.0 | -13.3 | 57.5* | -3.2 | -4.5
O=C(Nc1ccc(NC(=O)c2cc([N+](=O)[O-])ccc2N2CCOCC2)cc1)c1cccs1 | 0.9 | 12.1* | -16.3 | i | -7.0 | -2.2
COc1cccc(/C=N/n2c(-c3ccco3)nc3ccccc3c2=O)c1OC | 10.6* | -3.3 | -25.5 | -0.3 | 0.4 | -14.4
O=C(C1=NN(c2ccccc2)C2C(=O)N(c3cccc(Cl)c3)C(=O)C12)c1ccccc1 (stereo not drawn) | ? | -0.7 | -13.3 | -0.3 | 10.0 | -22.1
CN(C(=O)c1ccc(NC(=O)C2CCCN(C(=O)OC(C)(C)C)C2)cc1)C1CC1 (stereo not drawn) | 0.3 | -0.9 | -8.6 | i | 2.4 | -1.2
O=C(CN1C(=O)NC2(CCCCCC2)C1=O)Nc1ccc(OC(F)(F)F)cc1 | nt | -0.5 | nt | 0.5 | nt | nt
COc1cc(/C=C2\SC(=O)N(CC(=O)Nc3cccc(C)c3)C2=O)cc([N+](=O)[O-])c1O | nt | 30.7* | 0.6 | 0.2 | nt | nt
CCCCn1nc(-c2ccccc2)c2nc3ccccc3nc21 | 29.2* | nt | nt | nt | 3.3 | -7.5
SMILES | UGM FP inh | FadD28 binding | PrP 5UTR inh | BH1578 lux ind | Mtb bLac sens | Rv3671c protease
N#C/C(=C(/O)c1ccc([N+](=O)[O-])o1)c1nc2ccccc2[nH]1 | 1.4 | -1.8 | -11.3 | 34.6* | 81.8 | 4.2
COc1ccc(N(CC(=O)N/N=C/c2ccc(-c3ccc([N+](=O)[O-])cc3)o2)S(=O)(=O)c2ccc(C)cc2)cc1 | 14.0* | -3.1 | -10.2 | -0.3 | 90.9 | 0.8
COc1ccc(/C=C2/NC(=O)N(CC(=O)Nc3cccc(C)c3)C2=O)cc1O | 1.2 | 18.1* | -16.2 | i | 0.8 | -2.8
O=C(c1ccccc1)c1ccc2nc(-c3ccc(NC(=O)c4ccccc4Br)cc3)[nH]c2c1 | -4.1 | -2.0 | -11.1 | i | 98.2 | -209.0
COc1ccc(O)c(/C=N/NC(=S)Nc2cccc(S(=O)(=O)N(C)C)c2)c1 | -1.5 | 17.6* | 16.4 | -2.4 | -7.8 | 23.7
Cc1cc(C)c(S(=O)(=O)Nc2ccc(C(=O)O)cc2)cc1S(=O)(=O)Nc1ccc(C(=O)O)cc1 | 11.3* | -3.2 | -18.2 | -0.2 | 4.6 | -6.0
O=C1NC(=S)SC1=Cc1cc(Br)ccc1O | nt | 11.6* | -1.1 | nt | nt | nt
N#CC1=C(N)Oc2cc(N)ccc2C1c1ccsc1 (stereo not drawn) | -1.6 | -3.8 | -25.9 | -0.4 | -1.0 | -37.9
COc1cc(/C=C2\CCCc3c2nc2ccccc2c3C(=O)O)cc(Br)c1O | -2.8 | 12.3* | -13.2 | -0.1 | 2.9 | 9.5
CCOc1ccc(/C(O)=C2/C(=O)C(=O)N(CCOCCO)C2c2ccc(F)cc2)cc1 (stereo not drawn) | 1.8 | -4.6 | -20.5 | i | 50.6 | -2.0
O=C(O)c1cc(O)c2c(c1)[C@H]([C@H]1c3cc(C(=O)O)cc(O)c3C(=O)c3c(O[C@@H]4O[C@H](CO)[C@@H](O)[C@H](O)[C@H]4O)cccc31)c1cccc(OC3O[C@H](CO)[C@@H](O)[C@H](O)[C@H]3O)c1C2=O (stereo partly drawn) | 2.6 | 29.2* | -13.5 | 0.7 | 4.5 | 75.2*
O=C1CC(=O)N(Cc2ccco2)C(=O)N1 | -2.0 | 4.3 | -13.4 | -4.6 | -4.7 | -13.9
O=C(CN1C(=O)NC2(CCOc3ccccc32)C1=O)c1ccc(Cl)s1 (stereo not drawn) | -1.3 | 9.6* | -6.5 | 0.7 | 24.8 | -5.8
CCN1C(=O)NC(=O)/C(=C\c2cn(CC(=O)N3CCCC3)c3ccccc23)C1=O | 52.2* | nt | -5.7 | -0.3 | 11.9 | -13.2
O=C(Nc1ccnn1C1CCN(C(=O)Cc2cccc(Cl)c2)CC1)C1CC1 | -3.0 | -0.6 | -23.4 | -0.3 | -4.1 | -7.4
CCN(CC)CCCNC(=O)C1CCC(CNS(=O)(=O)c2ccc(Cl)cc2)CC1 (stereo not drawn) | 1.2 | nt | -27.4 | -0.6 | 4.0 | -0.3
O=C(C1=NN(c2ccccc2)C2C(=O)N(c3ccc(Cl)cc3)C(=O)C12)c1ccccc1 (stereo not drawn) | 14.8* | 0.4 | -15.1 | -0.4 | 4.2 | -14.8
COc1cccc(CNC(=O)C(CCSC)NS(=O)(=O)c2ccc3c(c2)oc(=O)n3C)c1 (stereo not drawn) | nt | 1.3 | -14.0 | -0.5 | -1.4 | -10.8
CCC(=O)Nc1cccc(-n2nnnc2SCC(=O)c2ccc(C)c(C)c2)c1 | -1.4 | 10.6* | -54.1 | -0.2 | 10.0 | -34.5
O=S(=O)(O)c1nc2ccccc2[nH]1 | -0.7 | -1.4 | -15.6 | -0.5 | 4.0 | -0.5
COc1cccc2c1OCC(C(=O)O)C2 (stereo not drawn) | 0.6 | -3.4 | -29.1 | i | -4.6 | -3.8
COc1ccc(C(=O)c2ccsc2N)cc1 | -0.7 | 8.6* | -8.8 | i | 3.8 | -8.2

Bioassay records from PubChem BioAssay.
